Laboratory results as given in PubChem BioAssay (EPA / NIEHS).
Activity calls are given as the source filed them. The calls were made as follows: active = hit-call score of the fitted dose curve at least 0.9, where 1 is the maximum; inactive = score below 0.9.

Legend:
Details in all cases: mRNA level, 48 h; actives raise or lower the signal
[1] = read-out: Ezrin (EZR), EZR (gene 7430); assay: LTEA_HepaRG_EZR: Life Technologies and Expression Analysis (LTEA) Assay for Ezrin (EZR) using HepaRG (AID 2283491)
Summary of the method: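 HepaRG, 48 h chemical exposure, 8-pt half-log series from 100 uM, 0.5% DMSO vehicle, duplicates. Read-out: EZR mRNA by TaqMan qRT-PCR (Fluidigm array), housekeeping-normalized; bidirectional curve fit vs DMSO baseline.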

[2] = read-out: Cytochrome P450 3A7 (Homo sapiens) (UniProt P24462); assay: LTEA_HepaRG_CYP3A7: Life Technologies and Expression Analysis (LTEA) Assay for CYP3A7 using HepaRG (AID 2283492)
Summary of the method: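 Human HepaRG liver cells, 48 h post-plating, switched to serum-free induction medium and exposed in duplicate for 48 h. Dosing: 100 uM top, half-log dilutions, 8 points, 0.5% DMSO vehicle. Read-out: CYP3A7 mRNA, gain or loss fitted against DMSO baseline.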

[3] = read-out: Fatty Acid-Binding Protein 1 (FABP1), FABP1 (gene 2168); assay: LTEA_HepaRG_FABP1: Life Technologies and Expression Analysis (LTEA) Assay for Fatty Acid-Binding Protein 1 (FABP1) using HepaRG (AID 2283494)
Summary of the method: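 HepaRG, 48 h post-plating switched to serum-free induction medium, then dosed 48 h (duplicate, 8 pts, ≤100 uM, 0.5% DMSO). RNA → Fluidigm TaqMan qRT-PCR, FABP1 normed to ACTB/GAPDH/POLR2A. Bidirectional curve fit vs DMSO.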

[4] = read-out: Cytochrome P450 7A1 (Homo sapiens) (UniProt P22680); assay: LTEA_HepaRG_CYP7A1: Life Technologies and Expression Analysis (LTEA) Assay for Cytochrome P450 7A1 (CYP7A1) using HepaRG (AID 2283496)
Summary of the method: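 HepaRG cells plated 48 h, then switched to serum-free induction medium and exposed in duplicate for 48 h to 8-point half-log series from 100 uM in 0.5% DMSO. CYP7A1 mRNA by qRT-PCR (TaqMan), normalized to ACTB/GAPDH/POLR2A; bidirectional fit versus DMSO.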

[5] = read-out: growth arrest and DNA damage 45 (GADD45G), GADD45G (gene 10912); assay: LTEA_HepaRG_GADD45G: Life Technologies and Expression Analysis (LTEA) Assay for growth arrest and DNA damage 45 (GADD45G) using HepaRG (AID 2283499)
Summary of the method: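 Gain or loss of GADD45G mRNA, quantified by TaqMan qRT-PCR against three housekeeping genes, is fitted in both directions relative to 0.5% DMSO. Human HepaRG cultures receive test chemical for 48 h at up to 100 uM.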

[6] = read-out: Glutamate-cysteine ligase regulatory (GCLM), GCLM (gene 2730); assay: LTEA_HepaRG_GCLM: Life Technologies and Expression Analysis (LTEA) Assay for Glutamate-cysteine ligase regulatory (GCLM) using HepaRG (AID 2283500)
Summary of the method: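 Differentiated HepaRG cells exposed 48 h in serum-free induction medium to eight half-log concentrations up to 100 uM (0.5% DMSO). GCLM mRNA by TaqMan qRT-PCR, normalized to ACTB, GAPDH and POLR2A; bidirectional fit versus DMSO.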

[7] = read-out: Glutathione S-transferase M3 (GSTM3), GSTM3 (gene 2947); assay: LTEA_HepaRG_GSTM3: Life Technologies and Expression Analysis (LTEA) Assay for Glutathione S-transferase M3 (GSTM3) using HepaRG (AID 2283501)
Summary of the method: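 HepaRG, plated 48 h, then serum-free induction medium; test chemical 48 h, duplicate; 100 uM top, half-log x8, 0.5% DMSO. Read-out: GSTM3 mRNA (TaqMan qRT-PCR, Fluidigm array). Bidirectional fit vs DMSO.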

[8] = read-out: Heat shock 70 kDa protein 1 (HSPA1A), gene 3303; assay: LTEA_HepaRG_HSPA1A: Life Technologies and Expression Analysis (LTEA) Assay for Heat shock 70 kDa protein 1 (HSPA1A) using HepaRG (AID 2283502)
Summary of the method: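 Human HepaRG cells in serum-free induction medium were exposed in duplicate for 48 h to 8 half-log concentrations, highest 100 uM, in 0.5% DMSO. HSPA1A mRNA read by TaqMan qRT-PCR, normalized to ACTB, GAPDH, POLR2A, fitted bidirectionally against DMSO.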

[9] = read-out: Hypoxia-inducible factor 1-alpha (Homo sapiens) (UniProt Q16665); assay: LTEA_HepaRG_HIF1A: Life Technologies and Expression Analysis (LTEA) Assay for Hypoxia-inducible factor 1 (HIF1A) Trancription factor using HepaRG (AID 2283503)
Summary of the method: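 Differentiated HepaRG cells in serum-free induction medium exposed 48 h, in duplicate, to 8-point half-log series from 100 uM in 0.5% DMSO. HIF1A mRNA measured by TaqMan qRT-PCR, normalized to ACTB/GAPDH/POLR2A, fitted bidirectionally versus DMSO.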

[10] = read-out: 3-Hydroxy-3-Methylglutaryl-CoA Synthase 2 (HMGCS2), HMGCS2 (gene 3158); assay: LTEA_HepaRG_HMGCS2: Life Technologies and Expression Analysis (LTEA) Assay for 3-Hydroxy-3-Methylglutaryl-CoA Synthase 2 (HMGCS2) using HepaRG (AID 2283504)
Summary of the method: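 HepaRG, plated 48 h then switched to serum-free induction media; cmpd 8-pt, max 100 uM, 1/2-log, 0.5% DMSO, n=2, 48 h. HMGCS2 mRNA by Fluidigm TaqMan qRT-PCR, ACTB/GAPDH/POLR2A norm; bidirectional fit vs DMSO.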

[11] = read-out: HGF (gene 3082); assay: LTEA_HepaRG_HGF: Life Technologies and Expression Analysis (LTEA) Assay for Hepatocyte Growth Facto (HGF) using HepaRG (AID 2283505)
Summary of the method: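 Read-out is HGF transcript level by qRT-PCR, normalized to three housekeeping genes, fitted bidirectionally against 0.5% DMSO vehicle. Human HepaRG cells received test chemicals for 48 h at up to 100 uM.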

[12] = read-out: Insulin Like Growth Factor 1 (IGF1), IGF1 (gene 3479); assay: LTEA_HepaRG_IGF1: Life Technologies and Expression Analysis (LTEA) Assay for Insulin Like Growth Factor 1 (IGF1) using HepaRG (AID 2283506)
Summary of the method: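 Differentiated HepaRG cells in serum-free induction medium, exposed 48 h in duplicate to 8 half-log concentrations up to 100 uM in 0.5% DMSO. IGF1 mRNA by Fluidigm qRT-PCR, normalised to ACTB, GAPDH and POLR2A.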

[13] = read-out: Intercellular Adhesion Molecule 1 (ICAM1), ICAM1 (gene 3383); assay: LTEA_HepaRG_ICAM1: Life Technologies and Expression Analysis (LTEA) Assay for Intercellular Adhesion Molecule 1 (ICAM1) using HepaRG (AID 2283507)
Summary of the method: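 Readout is qRT-PCR mRNA level, normalized to three housekeeping genes and fitted bidirectionally against 0.5% DMSO vehicle. Human HepaRG cultures received compound for 48 h, top concentration 100 uM with half-log dilutions.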

[14] = read-out: Insulin-like growth factor-binding protein 1 (IGFBP1), IGFBP1 (gene 3484); assay: LTEA_HepaRG_IGFBP1: Life Technologies and Expression Analysis (LTEA) Assay for Insulin-like growth factor-binding protein 1 (IGFBP1) using HepaRG (AID 2283508)
Summary of the method: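 Thawed HepaRG cells are plated for 48 h, switched to serum-free induction medium, then dosed in duplicate for another 48 h (100 uM top, half-log steps). Lysates in RLT go to qRT-PCR, and gain or loss of signal is fitted relative to vehicle.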

[15] = read-out: Interleukin 6 (IL6), IL6 (gene 3569); assay: LTEA_HepaRG_IL6: Life Technologies and Expression Analysis (LTEA) Assay for Interleukin 6 (IL6) using HepaRG (AID 2283509)
Summary of the method: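 HepaRG, ~100,000 cells/well, 48 h pre-culture; serum-free induction medium; cmpd 8-pt half-log from 100 uM, 0.5% DMSO, duplicate, 48 h. Lysis in RLT, TaqMan qRT-PCR; gain or loss vs DMSO.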

[16] = read-out: Interleukin 6 Receptor (IL6R), IL6R (gene 3570); assay: LTEA_HepaRG_IL6R: Life Technologies and Expression Analysis (LTEA) Assay for Interleukin 6 Receptor (IL6R) using HepaRG (AID 2283510)
Summary of the method: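 Differentiated HepaRG cells, plated 48 h, then exposed in duplicate for 48 h in serum-free induction medium to 8 half-log concentrations (top 100 uM, 0.5% DMSO). IL6R mRNA measured by TaqMan qRT-PCR, normalized to ACTB/GAPDH/POLR2A; bidirectional fit vs DMSO.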

[17] = read-out: Potassium channel subfamily K member 1 (KCNK1), KCNK1 (gene 3775); assay: LTEA_HepaRG_KCNK1: Life Technologies and Expression Analysis (LTEA) Assay for Potassium channel subfamily K member 1 (KCNK1) using HepaRG (AID 2283511)
Summary of the method: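 Gain or loss of KCNK1 mRNA is the read-out, quantified by qRT-PCR against three housekeeping genes after 48 h chemical treatment of human HepaRG liver cells. Concentrations ran from 100 uM downward in half-log steps, vehicle 0.5% DMSO.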

[18] = read-out: Keratin 19 (KRT19), KRT19 (gene 3880); assay: LTEA_HepaRG_KRT19: Life Technologies and Expression Analysis (LTEA) Assay for Keratin 19 (KRT19) using HepaRG (AID 2283512)
Summary of the method: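 KRT19 transcript levels, measured by Fluidigm qRT-PCR against three housekeeping genes, are fitted for gain or loss of signal relative to DMSO. Human HepaRG cells receive test chemicals (top 100 uM, half-log steps, 0.5% DMSO) for 48 hours.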

[19] = read-out: Glutamate-cysteine ligase catalytic (GCLC), GCLC (gene 2729); assay: LTEA_HepaRG_GCLC: Life Technologies and Expression Analysis (LTEA) Assay for Glutamate-cysteine ligase catalytic (GCLC) using HepaRG (AID 2283498)
Summary of the method: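 Read-out is GCLC transcript level by Fluidigm-based TaqMan qRT-PCR, normalized to three housekeeping genes and fitted in both directions relative to 0.5% DMSO. Human HepaRG cells received chemicals for 48 h, up to 100 uM.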

[20] = read-out: Glutathione S-Transferase (GSTA2), GSTA2 (gene 2939); assay: LTEA_HepaRG_GSTA2: Life Technologies and Expression Analysis (LTEA) Assay for Glutathione S-Transferase (GSTA2) using HepaRG (AID 2283497)
Summary of the method: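 HepaRG, 48 h dosing, 8-pt half-log CRC from 100 uM, 0.5% DMSO vehicle, n=2; RNA → Fluidigm TaqMan qRT-PCR; GSTA2 vs ACTB/GAPDH/POLR2A; gain/loss fit vs DMSO.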

Measured: AC50

Cytochrome P450 3A7 (Homo sapiens), sequence (P24462 whole entry, looked up): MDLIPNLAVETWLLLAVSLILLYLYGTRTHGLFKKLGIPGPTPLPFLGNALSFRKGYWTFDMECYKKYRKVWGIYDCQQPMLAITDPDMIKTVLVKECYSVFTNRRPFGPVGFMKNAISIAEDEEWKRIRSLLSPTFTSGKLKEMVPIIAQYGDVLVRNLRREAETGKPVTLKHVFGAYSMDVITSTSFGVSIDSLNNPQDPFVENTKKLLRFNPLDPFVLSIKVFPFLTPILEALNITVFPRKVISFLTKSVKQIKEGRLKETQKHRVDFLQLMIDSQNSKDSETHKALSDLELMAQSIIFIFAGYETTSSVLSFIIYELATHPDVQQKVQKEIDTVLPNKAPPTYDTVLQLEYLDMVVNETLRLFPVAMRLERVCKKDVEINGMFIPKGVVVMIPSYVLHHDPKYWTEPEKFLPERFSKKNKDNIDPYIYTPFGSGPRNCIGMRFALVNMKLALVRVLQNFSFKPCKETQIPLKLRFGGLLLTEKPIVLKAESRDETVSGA
Hypoxia-inducible factor 1-alpha (Homo sapiens), sequence (Q16665 whole entry, looked up): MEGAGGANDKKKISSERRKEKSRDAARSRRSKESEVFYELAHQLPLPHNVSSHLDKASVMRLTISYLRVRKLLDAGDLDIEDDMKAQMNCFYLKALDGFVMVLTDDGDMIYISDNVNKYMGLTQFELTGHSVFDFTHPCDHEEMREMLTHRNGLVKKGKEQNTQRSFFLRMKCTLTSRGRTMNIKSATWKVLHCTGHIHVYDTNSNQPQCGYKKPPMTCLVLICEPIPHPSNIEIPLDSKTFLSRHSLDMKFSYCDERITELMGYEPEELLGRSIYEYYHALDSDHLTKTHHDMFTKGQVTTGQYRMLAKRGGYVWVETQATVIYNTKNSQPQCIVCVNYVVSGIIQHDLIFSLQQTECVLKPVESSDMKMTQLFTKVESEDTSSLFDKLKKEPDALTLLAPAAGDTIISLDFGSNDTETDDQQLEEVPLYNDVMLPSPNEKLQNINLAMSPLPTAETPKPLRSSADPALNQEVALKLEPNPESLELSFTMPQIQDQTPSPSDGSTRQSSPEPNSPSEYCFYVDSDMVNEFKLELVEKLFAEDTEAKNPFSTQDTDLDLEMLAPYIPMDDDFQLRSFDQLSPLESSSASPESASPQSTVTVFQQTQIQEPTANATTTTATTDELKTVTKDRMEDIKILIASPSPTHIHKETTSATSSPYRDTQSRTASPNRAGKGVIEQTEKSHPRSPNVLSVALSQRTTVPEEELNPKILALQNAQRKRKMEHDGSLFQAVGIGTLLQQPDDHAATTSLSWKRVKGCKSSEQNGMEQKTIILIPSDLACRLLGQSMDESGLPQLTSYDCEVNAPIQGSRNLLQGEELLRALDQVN

ClC1=C(Cl)C2(Cl)C3C(Cl)C(Cl)CC3C1(Cl)C2(Cl)Cl (stereo not drawn)
active: [3] 12.5 µM | [4] 10.4 µM | [6] 50 µM | [9] 4.98 µM | [10] 31.7 µM | [12] 23.5 µM
not listed: [19] | [20]
inactive: all other assays above

CCC(C)(C)c1ccc(O)cc1
not listed: [19] | [20]
inactive: all other assays above

c1cc2c3c(cccc3c1)CC2
not listed: [19] | [20]
inactive: all other assays above

CCNc1nc(Cl)nc(NC(C)(C)C)n1
active: [3] 28.7 µM | [12] 13.1 µM | [18] 10.7 µM
not listed: [19] | [20]
inactive: all other assays above

Nc1cc2c3c(c1)C(c1ccccc1)=N[C@@H](NC(=O)c1cccnc1)C(=O)N3CC2
active: [2] 5.11 µM | [3] 50 µM | [12] 11.8 µM
not listed: [19] | [20]
inactive: all other assays above

Nc1ccc(Cl)cc1
not listed: [19] | [20]
inactive: all other assays above

[N-]=[N+]=[N-]
active: [1] 50 µM | [3] 77.6 µM | [5] 78.1 µM | [6] 95 µM | [10] 77 µM | [12] 68.6 µM | [14] 86.4 µM | [15] 93.6 µM | [18] 64.8 µM
inactive: [2] | [4] | [7] | [8] | [9] | [11] | [13] | [16] | [17]

O=C(O)C(Cl)Cl
not listed: [20]
inactive: all other assays above

CCCCc1ccccc1
not listed: [19]
inactive: all other assays above

ClC(Cl)(Cl)c1ccccc1
not listed: [19] | [20]
inactive: all other assays above

Cc1ccc(N)cc1N
active: [4] 18 µM
not listed: [19] | [20]
inactive: all other assays above

CCCCN(CCCC)N=O
not listed: [19] | [20]
inactive: all other assays above

CC(Cc1ccc(OCC(=O)O)cc1)NCC(O)c1csc(C(F)(F)F)n1 (stereo not drawn)
active: [18] 0.138 µM
not listed: [19] | [20]
inactive: all other assays above

c1nc[nH]n1
active: [7] 12.6 µM | [13] 0.112 µM | [17] 0.116 µM
not listed: [19] | [20]
inactive: all other assays above

O=[N+]([O-])c1ccc(Cl)c(Cl)c1
not listed: [19] | [20]
inactive: all other assays above

CCOc1ccc(C(C)(C)COCc2cccc(Oc3ccccc3)c2)cc1
active: [2] 1.64 µM | [4] 26.8 µM | [12] 12.4 µM
not listed: [19]
inactive: all other assays above

CCCCCCCc1ccc(O)cc1
not listed: [19] | [20]
inactive: all other assays above

Cc1ccc([N+](=O)[O-])cc1C
not listed: [19] | [20]
inactive: all other assays above

OCC1CO1 (stereo not drawn)
not listed: [19] | [20]
inactive: all other assays above

CCN(CC)c1ccccc1
inactive: all assays above

CN(C)C(=O)Cl
not listed: [19] | [20]
inactive: all other assays above
